Data reported in PubChem BioAssay (EPA / NIEHS).
Calls of active or inactive are those of the source. The calls were made as follows: active = hit-call score of the fitted dose curve at least 0.9, where 1 is the maximum; inactive = score below 0.9.

Columns and labels:
[1] = BSK_hDFCGF_SRB: Viability Assessment in the BioMAP Diversity Plus: hDFCGF Assay (AID 2283061); conditions: primary human foreskin fibroblasts;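 also: cells exposed to compound for 24 h before the read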
Summary of the method: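 Primary human foreskin fibroblasts; 24 h post-dose; fixed 10% TCA, stained 0.1% SRB, A560 read; total protein as overt cytotoxicity measure; curves fit bidirectionally vs DMSO control.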

[2] = read-out: TIMP metallopeptidase inhibitor 1 (TIMP1), TIMP1 (gene 7076); experiment: BSK_hDFCGF_TIMP1: BioMAP Diversity Plus: hDFCGF Assay for TIMP metallopeptidase inhibitor 1 (TIMP1) Biomarker Activity (AID 2283062); conditions: primary human foreskin fibroblasts; actives raise or lower the signal
Summary of the method: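 ELISA readout of TIMP-1 from human dermal foreskin fibroblast cultures 24 h post-dosing. Curves were fitted in both directions against DMSO baseline, with SRB total-protein staining in parallel cultures as a cytotoxicity check.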

[3] = read-out: Monokine induced gamma interferon (MIG), CXCL9 (gene 4283); experiment: BSK_hDFCGF_MIG: BioMAP Diversity Plus: hDFCGF Assay for Monokine induced gamma interferon (MIG) Biomarker Activity (AID 2283063); conditions: primary human foreskin fibroblasts; actives raise or lower the signal
Summary of the method: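 Fibroblasts (human foreskin, primary) dosed, 24 h, MIG by ELISA; fit bidirectional vs DMSO.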

[4] = read-out: Matrix Metallopeptidase 1 (MMP1), MMP1 (gene 4312); experiment: BSK_hDFCGF_MMP1: BioMAP Diversity Plus: hDFCGF Assay for Matrix Metallopeptidase 1 (MMP1) Biomarker Activity (AID 2283064); conditions: primary human foreskin fibroblasts; actives raise or lower the signal
Summary of the method: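 Primary human foreskin fibroblasts in the hDFCGF system were dosed with test chemical, and MMP1 was measured by ELISA 24 h later. Values come from bidirectional curve fitting against the DMSO baseline.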

[5] = read-out: Vascular cell adhesion molecule 1 (VCAM1), VCAM1 (gene 7412); experiment: BSK_hDFCGF_VCAM1: BioMAP Diversity Plus: hDFCGF Assay for Vascular cell adhesion molecule 1 (VCAM1) Biomarker Activity (AID 2283065); conditions: primary human foreskin fibroblasts; actives raise or lower the signal;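 as to AC50: VCAM-1 protein level quantified by ELISA after 24 h chemical exposure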
Summary of the method: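 ELISA read-out of VCAM-1 on human skin fibroblasts, 24 h post-dose; gain or loss of signal fitted bidirectionally against DMSO baseline.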

[6] = read-out: Plasminogen activator inhibitor-1 (PAI1), SERPINE1 (gene 5054); experiment: BSK_hDFCGF_PAI1: BioMAP Diversity Plus: hDFCGF Assay for Plasminogen activator inhibitor-1 (PAI1) Biomarker Activity (AID 2283066); conditions: primary human foreskin fibroblasts; actives raise or lower the signal
Summary of the method: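 Human foreskin fibroblast primary cells, 24 h chemical exposure; PAI-1 measured by ELISA. Bidirectional fitting relative to DMSO; parallel cultures stained with SRB for total protein to flag overt cytotoxicity.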

[7] = read-out: Intercellular Adhesion Molecule 1 (ICAM1), ICAM1 (gene 3383); experiment: BSK_KF3CT_ICAM1: BioMAP Diversity Plus: KF3CT Assay for Intercellular Adhesion Molecule 1 (ICAM1) Biomarker Activity (AID 2283067); conditions: primary human keratinocytes with fibroblasts; actives raise or lower the signal
Summary of the method: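 ELISA readout of ICAM-1; KF3CT human skin co-culture (keratinocytes + foreskin fibroblasts), 24 h post-dose; gain/loss fit vs DMSO baseline.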

[8] = read-out: Interferon-gamma inducible Protein 10 (IP10), CXCL10 (gene 3627); experiment: BSK_KF3CT_IP10: BioMAP Diversity Plus: KF3CT Assay for Interferon-gamma inducible Protein 10 (IP10) Biomarker Activity (AID 2283068); conditions: primary human keratinocytes with fibroblasts; actives raise or lower the signal
Summary of the method: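 Signal is secreted/surface IP-10 by ELISA in a human primary skin co-culture of keratinocytes and foreskin fibroblasts, taken 24 h post-dosing; DMSO served as negative control.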

[9] = BSK_KF3CT_SRB: Viability Assessment in the BioMAP Diversity Plus: KF3CT Assay (AID 2283069); conditions: primary human keratinocytes with fibroblasts;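 also: total protein by sulforhodamine B staining as a cytotoxicity measure; read 24 h after compound addition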
Summary of the method: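 Human primary keratinocyte plus foreskin fibroblast co-culture exposed to chemicals for 24 h. Total protein measured by 0.1% sulforhodamine B staining after 10% TCA fixation, read at 560 nm; bidirectional fitting versus DMSO baseline.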

[10] = read-out: TIMP metallopeptidase inhibitor 2 (TIMP2), TIMP2 (gene 7077); experiment: BSK_KF3CT_TIMP2: BioMAP Diversity Plus: KF3CT Assay for TIMP metallopeptidase inhibitor 2 (TIMP2) Biomarker Activity (AID 2283071); conditions: primary human keratinocytes with fibroblasts; actives raise or lower the signal
Summary of the method: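 Co-culture of human primary keratinocytes and foreskin fibroblasts, measured 24 h after chemical dosing. TIMP-2 quantified by ELISA and fitted in both directions relative to DMSO. Cytotoxicity checked in parallel cultures by SRB total-protein staining.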

[11] = read-out: C-C motif chemokine 2 (Homo sapiens) (UniProt P13500); experiment: BSK_KF3CT_MCP1: BioMAP Diversity Plus: KF3CT Assay for Monocyte Chemoattractant Protein 1 (MCP1/CCL2) Biomarker Activity (AID 2283073); conditions: primary human keratinocytes with fibroblasts; actives raise or lower the signal
Summary of the method: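 KF3CT skin co-culture (keratinocytes/foreskin fibroblasts), 24 h post-dose; MCP-1 by ELISA; gain/loss of signal fit bidirectionally vs DMSO baseline.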

[12] = read-out: Matrix Metallopeptidase 9 (MMP9), MMP9 (gene 4318); experiment: BSK_KF3CT_MMP9: BioMAP Diversity Plus: KF3CT Assay for Matrix Metallopeptidase 9 (MMP9) Biomarker Activity (AID 2283074); conditions: primary human keratinocytes with fibroblasts; actives raise or lower the signal;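 as to AC50: MMP9 protein level quantified by ELISA in the co-culture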
Summary of the method: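 Keratinocyte plus foreskin fibroblast human primary skin co-culture was dosed with chemical and MMP-9 was quantified by ELISA 24 h later. Bidirectional curve fitting used DMSO as negative control and activity baseline.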

[13] = read-out: urokinase plasminogen activator (uPA), PLAU (gene 5328); experiment: BSK_KF3CT_uPA: BioMAP Diversity Plus: KF3CT Assay for urokinase plasminogen activator (uPA) Biomarker Activity (AID 2283075); conditions: primary human keratinocytes with fibroblasts; actives raise or lower the signal
Summary of the method: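 Human keratinocyte plus foreskin fibroblast primary co-culture exposed to chemical for 24 h. uPA levels were quantified by ELISA, and activity was fitted bidirectionally against a DMSO negative-control baseline.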

CD40, CD40 (gene 958) = experiment: BSK_LPS_CD40: BioMAP Diversity Plus: LPS Assay for CD40 Biomarker Activity (AID 2283076); conditions: primary human HUVEC with PBMC; actives raise or lower the signal
Summary of the method: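 ELISA readout of CD40 in HUVEC/PBMC co-culture (BSK_LPS system), 24 h post-dosing; bidirectional curve fit, DMSO baseline; parallel SRB total-protein staining for cytotoxicity.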

[14] = read-out: Interleukin-8 (IL8), CXCL8 (gene 3576); experiment: BSK_LPS_IL8: BioMAP Diversity Plus: LPS Assay for Interleukin-8 (IL8) Biomarker Activity (AID 2283078); conditions: primary human HUVEC with PBMC; actives raise or lower the signal
Summary of the method: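 HUVEC + PBMC co-culture, LPS-activated; test chemicals dosed, IL-8 read by ELISA at 24 h. Bidirectional curve fit vs DMSO baseline (gain or loss of signal).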

[15] = BSK_LPS_SRB: Viability Assessment in the BioMAP Diversity Plus: LPS Assay (AID 2283079); conditions: primary human HUVEC with PBMC;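 also: total protein by sulforhodamine B absorbance as a cytotoxicity measure; measured one day after compound addition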
Summary of the method: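 HUVEC + PBMC co-culture, LPS-stimulated; compound 24 h. 10% TCA fix, 0.1% SRB stain, A560. Bidirectional fit vs DMSO.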

[16] = read-out: Interleukin-1 alpha (IL1a), IL1A (gene 3552); experiment: BSK_LPS_IL1a: BioMAP Diversity Plus: LPS Assay for Interleukin-1 alpha (IL1a) Biomarker Activity (AID 2283080); conditions: primary human HUVEC with PBMC; actives raise or lower the signal
Summary of the method: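 HUVEC/PBMC co-culture, LPS system; 24 h after dosing; IL-1a by ELISA; gain or loss of signal fitted bidirectionally vs DMSO baseline.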

[17] = read-out: Monocyte Chemoattractant Protein-1 (MCP1), CCL2 (gene 6347); experiment: BSK_LPS_MCP1: BioMAP Diversity Plus: LPS Assay for Monocyte Chemoattractant Protein-1 (MCP1) Biomarker Activity (AID 2283081); conditions: primary human HUVEC with PBMC; actives raise or lower the signal;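 as to AC50: secreted MCP-1 protein quantified by ELISA in culture supernatant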
Summary of the method: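 ELISA read-out of MCP-1 after 24 h chemical dosing of a human umbilical vein endothelial cell/peripheral blood mononuclear cell co-culture stimulated with LPS. Gain or loss of signal fitted relative to DMSO controls.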

[18] = read-out: Interleukin-1 alpha (IL1a), IL1A (gene 3552); experiment: BSK_KF3CT_IL1a: BioMAP Diversity Plus: KF3CT Assay for Interleukin-1 alpha (IL1a) Biomarker Activity (AID 2283070); conditions: primary human keratinocytes with fibroblasts; actives raise or lower the signal
Summary of the method: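 Human keratinocyte plus foreskin fibroblast primary co-culture, sampled 24 h after chemical dosing. IL-1a measured by ELISA; responses fitted bidirectionally against DMSO baseline (negative control), so gain or loss of signal both count.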

[19] = read-out: E-selectin (Homo sapiens) (UniProt P16581); experiment: BSK_LPS_Eselectin: BioMAP Diversity Plus: LPS Assay for Eselectin Biomarker Activity (AID 2283077); conditions: primary human HUVEC with PBMC; actives raise or lower the signal
Summary of the method: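 ELISA readout of E-selectin, 24 h post-dose, HUVEC + PBMC co-culture (LPS system). Gain or loss of signal vs DMSO baseline, bidirectional fit.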

Chain of E-selectin (Homo sapiens) (P16581 whole entry, looked up): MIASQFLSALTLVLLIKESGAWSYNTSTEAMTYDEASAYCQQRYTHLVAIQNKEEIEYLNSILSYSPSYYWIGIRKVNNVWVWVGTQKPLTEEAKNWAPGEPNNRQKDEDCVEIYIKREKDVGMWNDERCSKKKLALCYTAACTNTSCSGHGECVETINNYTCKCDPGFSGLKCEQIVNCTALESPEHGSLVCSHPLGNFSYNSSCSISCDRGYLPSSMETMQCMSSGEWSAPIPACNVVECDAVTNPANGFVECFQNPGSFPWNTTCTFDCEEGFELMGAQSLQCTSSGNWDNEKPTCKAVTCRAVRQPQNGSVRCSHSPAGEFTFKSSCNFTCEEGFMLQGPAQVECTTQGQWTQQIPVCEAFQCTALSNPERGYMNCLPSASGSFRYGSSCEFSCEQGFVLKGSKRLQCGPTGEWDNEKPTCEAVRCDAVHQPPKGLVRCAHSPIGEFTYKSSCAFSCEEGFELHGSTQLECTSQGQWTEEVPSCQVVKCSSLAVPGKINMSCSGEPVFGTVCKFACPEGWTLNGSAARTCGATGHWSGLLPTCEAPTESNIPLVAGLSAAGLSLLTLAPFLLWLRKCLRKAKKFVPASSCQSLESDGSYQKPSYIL

## c1ccc2sc(SN(C3CCCCC3)C3CCCCC3)nc2c1
[1]
  AC50: 4.26 µM (active)
[2]
  outcome: inactive
[3]
  outcome: inactive
[4]
  outcome: inactive
[5]
  outcome: inactive
[6]
  AC50: 2.8 µM (active)
[7]
  outcome: inactive
[8]
  outcome: inactive
[9]
  outcome: inactive
[10]
  outcome: inactive
[11]
  outcome: inactive
[12]
  AC50: 0.888 µM (active)
[13]
  outcome: inactive
CD40, CD40 (gene 958)
  outcome: inactive
[14]
  outcome: inactive
[15]
  outcome: inactive
[16]
  outcome: inactive
[17]
  outcome: inactive

## C=C[Si](OCC)(OCC)OCC
[1]
  outcome: inactive
[2]
  outcome: inactive
[3]
  outcome: inactive
[4]
  outcome: inactive
[5]
  outcome: inactive
[6]
  outcome: inactive
[7]
  outcome: inactive
[8]
  outcome: inactive
[9]
  outcome: inactive
[10]
  outcome: inactive
[11]
  outcome: inactive
[12]
  outcome: inactive
[13]
  outcome: inactive
CD40, CD40 (gene 958)
  outcome: inactive
[14]
  outcome: inactive
[15]
  outcome: inactive
[16]
  outcome: inactive
[17]
  outcome: inactive

## O=C1OC2(c3cc(Br)c(O)c(Br)c3Oc3c2cc(Br)c(O)c3Br)c2c(Cl)c(Cl)c(Cl)c(Cl)c21
[1]
  AC50: 6.54 µM (active)
[2]
  AC50: 11.5 µM (active)
[3]
  AC50: 11.6 µM (active)
[4]
  AC50: 3.42 µM (active)
[5]
  AC50: 4.38 µM (active)
[6]
  AC50: 2.43 µM (active)
[7]
  AC50: 8.86 µM (active)
[8]
  AC50: 7.41 µM (active)
[9]
  AC50: 4.07 µM (active)
[18]
  AC50: 3.69 µM (active)
[10]
  AC50: 1.6 µM (active)
[12]
  AC50: 3.53 µM (active)
[13]
  AC50: 3.89 µM (active)
CD40, CD40 (gene 958)
  AC50: 4.27 µM (active)
[14]
  AC50: 13.2 µM (active)
[16]
  AC50: 3.73 µM (active)
[17]
  AC50: 4.59 µM (active)

## Cc1ccc(Nc2ccc(O)c3c2C(=O)c2ccccc2C3=O)cc1
[1]
  outcome: inactive
[2]
  outcome: inactive
[3]
  outcome: inactive
[4]
  outcome: inactive
[5]
  outcome: inactive
[6]
  AC50: 1.61 µM (active)
[7]
  outcome: inactive
[8]
  outcome: inactive
[9]
  outcome: inactive
[18]
  outcome: inactive
[10]
  outcome: inactive
[11]
  outcome: inactive
[12]
  outcome: inactive
[13]
  outcome: inactive
CD40, CD40 (gene 958)
  outcome: inactive
[14]
  outcome: inactive
[15]
  outcome: inactive
[16]
  outcome: inactive
[17]
  outcome: inactive

## CC(=O)[C@H]1CC[C@H]2[C@@H]3CC=C4C[C@@H](O)CC[C@]4(C)[C@H]3CC[C@]12C
[1]
  outcome: inactive
[2]
  outcome: inactive
[3]
  outcome: inactive
[4]
  outcome: inactive
[5]
  outcome: inactive
[6]
  outcome: inactive
[7]
  outcome: inactive
[8]
  outcome: inactive
[9]
  outcome: inactive
[10]
  outcome: inactive
[11]
  outcome: inactive
[12]
  outcome: inactive
[13]
  outcome: inactive
CD40, CD40 (gene 958)
  outcome: inactive
[19]
  outcome: inactive
[14]
  outcome: inactive
[16]
  outcome: inactive
[17]
  outcome: inactive

## O=C(O)C[C@H](O)C[C@H](O)/C=C/c1c(C2CC2)nc2ccccc2c1-c1ccc(F)cc1
[1]
  outcome: inactive
[2]
  outcome: inactive
[3]
  outcome: inactive
[4]
  outcome: inactive
[5]
  outcome: inactive
[6]
  AC50: 2.96 µM (active)
[7]
  outcome: inactive
[8]
  outcome: inactive
[9]
  outcome: inactive
[10]
  outcome: inactive
[11]
  outcome: inactive
[12]
  outcome: inactive
[13]
  outcome: inactive
CD40, CD40 (gene 958)
  outcome: inactive
[19]
  AC50: 0.0822 µM (active)
[14]
  AC50: 0.992 µM (active)
[17]
  outcome: inactive

## OC1OC[C@@H](O)[C@H](O)[C@H]1O (stereo partly specified)
[1]
  outcome: inactive
[2]
  outcome: inactive
[3]
  outcome: inactive
[4]
  outcome: inactive
[5]
  outcome: inactive
[6]
  outcome: inactive
[7]
  outcome: inactive
[8]
  outcome: inactive
[9]
  outcome: inactive
[10]
  outcome: inactive
[11]
  outcome: inactive
[12]
  outcome: inactive
[13]
  outcome: inactive
CD40, CD40 (gene 958)
  outcome: inactive
[19]
  outcome: inactive
[14]
  outcome: inactive
[15]
  outcome: inactive
[16]
  outcome: inactive
[17]
  outcome: inactive
